Results filed as inconclusive are left out. Some compounds were tested as several samples or in several runs, with calls that do not always agree. Activity calls are given as the source filed them. Unless noted, calls follow the shape of the dose curve; as a rule, active = well fitted curve in the direction sought with a large enough effect in the repeat runs; inconclusive = weak or mixed curves; inactive = no such curve, though single readings can be large; an effect the other way counts as inactive or inconclusive.

Experiment [1] is described as follows: qHTS RealTime-Glo MT Cell Viability Assay in HEK293 cells - 0 hour (AID 1224880). Also: top concentration of the series differs between compounds; nearly all actives have a fitted effect of over 45% in size. A digest of the protocol:
(§1)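 HEK293 + NanoLuc + prosubstrate, 600 cells/well; 5 h, 37 C/5% CO2; compound 23 nL in DMSO by pintool; 37 C; luminescence read at 0, 8, 16, 24, 32 and 40 h time points.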

The nature of experiment [2]: A CellTox Green Cytotoxicity Assay to monitor cytotoxicity in HEK293 cells - 32 hour (AID 1224881). Also: nearly all actives have a fitted effect of over 40% in size. Summed up:
(§2)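 Tox21 screen in HEK293: membrane-impermeant cyanine dye fluoresces on binding dead-cell DNA; compound pinned 5 h post-seeding, plates held at 37 C, signal read repeatedly through 40 h.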

Experiment [3] can be described thus: A CellTox Green Cytotoxicity Assay to monitor cytotoxicity in HepG2 cells - 32 hour (AID 1224883). Also: nearly all actives have a fitted effect of over 50% in size. Summed up:
(§3)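 Measurements at 0, 8, 16, 24, 32 and 40 h of treatment captured CellTox Green fluorescence in HepG2 cells that had been co-plated with reagent and preincubated 5 h at 37 C/5% CO2.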

The nature of experiment [4]: A CellTox Green Cytotoxicity Assay to monitor cytotoxicity in HEK293 cells - 8 hour (AID 1224884). Also: nearly all actives have a fitted effect of over 35% in size. Summed up: as §2
The nature of experiment [5]: qHTS RealTime-Glo MT Cell Viability Assay in HepG2 cells - 16 hour (AID 1224885). Also: nearly all actives have a fitted effect of over 50% in size. A digest of the protocol: (§4)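 Real-time, nonlytic viability: 600 HepG2 cells/well mixed with NanoLuc enzyme plus prosubstrate; 5 h settle, compound (DMSO) added by pintool; luminescence monitored over 40 h at 37 C.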
Experiment [6] in a line: qHTS RealTime-Glo MT Cell Viability Assay in HEK293 cells - 24 hour (AID 1224886). Also: nearly all actives have a fitted effect of over 50% in size. Also: potency is read from the fitted curve at half-maximal effect. As to activity change, negative = cytotoxicity: top concentration of the series differs between compounds. Summed up:
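Cells + reagent dispensed (600 cells/well, HEK293) → 5 h at 37 C/5% CO2 → 23 nL compound in DMSO pinned → 40 h at 37 C → luminescence read at 0, 8, 16, 24, 32, 40 h.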

Experiment [7] is described as follows: qHTS RealTime-Glo MT Cell Viability Assay in HEK293 cells - 8 hour (AID 1224887). Also: nearly all actives have a fitted effect of over 50% in size. Also: potency is read from the fitted curve at half-maximal effect. As to activity change, negative = cytotoxicity: top concentration of the series differs between compounds. Summed up:
as §1

The nature of experiment [8]: A CellTox Green Cytotoxicity Assay to monitor cytotoxicity in HEK293 cells - 16 hour (AID 1224888). Also: nearly all actives have a fitted effect of over 35% in size. A digest of the protocol:
as §2

Experiment [9] in a line: qHTS RealTime-Glo MT Cell Viability Assay in HepG2 cells - 0 hour (AID 1224889). Also: nearly all actives have a fitted effect of over 50% in size. Summed up: as §4
Experiment [10] can be described thus: qHTS assay to identify small molecule antagonists of the estrogen receptor alpha (ER-alpha) signaling pathway using the BG1 cell line in the presence of 0.1 nM 17-beta-estradiol - cell viability counter screen (AID 1259241). Also: nearly all actives have a fitted effect of over 40% in size. A digest of the protocol:
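Estradiol-stimulated (0.1 nM) VM7Luc4E2 cells exposed to compounds 22 hr; viability measured by fluorescence of cleaved CellTiter-Fluor substrate after 30 min.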

Experiment [11] can be described thus: qHTS assay to identify small molecule antagonists of the androgen receptor (AR) signaling pathway using the MDA cell line in the presence of 0.5 nM R1881 - cell viability counter screen (AID 1259242). Also: nearly all actives have a fitted effect of over 45% in size. A digest of the protocol: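 Concentration-response screen of compounds for toxicity in MDA-kb2 reporter cells: 16 hr at 37C with 0.5 nM R1881, endpoint live-cell protease fluorescence measured in the reporter wells.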

The target in experiment [12] is Estrogen receptor (Homo sapiens) (UniProt P03372). In words: qHTS assay to identify small molecule antagonists of the estrogen receptor alpha (ER-alpha) signaling pathway using the BG1 cell line in the presence of 0.1 nM 17-beta-estradiol (AID 1259244). Also: nearly all actives have a fitted effect of over 50% in size. A digest of the protocol:
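Compounds were tested against 0.1 nM (final) 17beta-estradiol in VM7Luc4E2 cells, which express full-length ER-alpha and an ERE-luciferase reporter; luminescence was recorded following 22 h exposure.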

Experiment [13] is described as follows: qHTS assay to identify small molecule HDAC inhibitors (AID 1259364).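 Also: wild-type HCT-116 cells with endogenous class I/II HDAC activity; top concentration of the series differs between compounds; nearly all actives have a fitted effect of over 45% in size.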 Summed up: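 Screening used wild-type human colon HCT-116 cells incubated overnight, dosed with compounds for 2 hours, and assayed with a homogeneous luminogenic HDAC I/II reagent for 30 minutes at room temperature.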
The nature of experiment [14]: qHTS assay to identify small molecule HDAC inhibitors - cell viability counter screen (AID 1259365). Summed up:
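After overnight seeding at 1,500 cells per well, wild-type HCT-116 cultures took up compounds in DMSO for 2hr at 37 C. Viable cell content came from luminescence with CellTiter-Glo.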

Experiment [15] can be described thus: qHTS assay to identify small molecule agonists of the sonic hedgehog signaling (Shh) pathway - cell viability counter screen (AID 1259366). Also: nearly all actives have a fitted effect of over 50% in size. Summed up: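 Same-well cytotoxicity read. Gli1-Luc reporter 3T3 cells; compounds 24hr, 37C/5% CO2; CellTiter-Fluor fluorescence.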
Experiment [16] in a line: qHTS assay to identify small molecule antagonists of the sonic hedgehog signaling (Shh) pathway - cell viability counter screen (AID 1259367). Also: nearly all actives have a fitted effect of over 55% in size. Also: potency is read from the fitted curve at half-maximal effect. A digest of the protocol: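 Tox21 library chemicals were tested on a Gli1-Luc NIH/3T3 clone (2,000 cells/well) stimulated by conditioned medium; viability was quantified as fluorescence from CellTiter-Fluor reagent added at 23 hr.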

Experiment [17] in a line: A CellTox Green Cytotoxicity Assay to monitor cytotoxicity in HepG2 cells - 0 hour (AID 1224882). Also: nearly all actives have a fitted effect of over 35% in size. A digest of the protocol: as §3
Experiment [18] in a line: A CellTox Green Cytotoxicity Assay to monitor cytotoxicity in HepG2 cells - 8 hour (AID 1224890). Also: nearly all actives have a fitted effect of over 45% in size. Summed up: as §3
Experiment [19] is described as follows: qHTS assay to identify small molecule phospholipidosis (PLD) inducers (AID 1259344; active = well fitted curve in the direction sought with a large enough effect; an effect the other way counts as inactive or inconclusive). Summed up:
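Image-based: LipidTOX Red pit count/intensity per well and per cell; HepG2, 24 h compound at 37 C, PFA fixation, Hoechst counterstain.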

The target of experiment [20] is Androgen receptor (Homo sapiens) (UniProt P10275). Put plainly: qHTS assay to identify small molecule antagonists of the androgen receptor (AR) signaling pathway using the MDA cell line in the presence of 0.5 nM R1881 (AID 1259243). Also: nearly all actives have a fitted effect of over 50% in size. A digest of the protocol:
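With R1881 held at 0.5 nM (final), compound effects on MMTV-luciferase expression in MDA-kb2 cells were scored by luminescence after a 16 hr, 37C incubation.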
% is scaled to controls: 0 for no effect and ±100 for the full control effect.

Androgen receptor (Homo sapiens), sequence (P10275 whole entry, looked up): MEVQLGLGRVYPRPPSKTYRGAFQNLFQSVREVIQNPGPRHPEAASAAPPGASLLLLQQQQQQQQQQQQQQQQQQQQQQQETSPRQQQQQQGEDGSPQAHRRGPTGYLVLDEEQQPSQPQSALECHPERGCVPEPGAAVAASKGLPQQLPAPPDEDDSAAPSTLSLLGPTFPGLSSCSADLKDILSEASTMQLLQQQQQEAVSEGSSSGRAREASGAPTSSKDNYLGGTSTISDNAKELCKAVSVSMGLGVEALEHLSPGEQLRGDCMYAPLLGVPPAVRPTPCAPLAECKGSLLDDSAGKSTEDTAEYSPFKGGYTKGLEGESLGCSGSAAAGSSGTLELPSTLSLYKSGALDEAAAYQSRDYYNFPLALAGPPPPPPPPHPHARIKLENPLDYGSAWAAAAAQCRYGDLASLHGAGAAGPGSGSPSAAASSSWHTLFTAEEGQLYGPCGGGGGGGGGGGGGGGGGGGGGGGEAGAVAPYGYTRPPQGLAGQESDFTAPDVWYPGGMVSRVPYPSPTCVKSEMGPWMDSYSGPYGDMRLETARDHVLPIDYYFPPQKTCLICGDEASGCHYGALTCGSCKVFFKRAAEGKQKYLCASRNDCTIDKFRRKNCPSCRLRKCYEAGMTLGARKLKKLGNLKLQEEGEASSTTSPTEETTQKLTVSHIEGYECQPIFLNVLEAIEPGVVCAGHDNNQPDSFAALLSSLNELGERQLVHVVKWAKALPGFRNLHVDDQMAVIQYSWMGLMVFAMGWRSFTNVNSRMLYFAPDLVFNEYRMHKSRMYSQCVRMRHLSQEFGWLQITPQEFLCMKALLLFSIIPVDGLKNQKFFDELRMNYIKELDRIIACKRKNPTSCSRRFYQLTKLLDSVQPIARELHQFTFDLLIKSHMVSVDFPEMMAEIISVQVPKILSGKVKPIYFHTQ
Estrogen receptor (Homo sapiens), sequence (P03372 whole entry, looked up): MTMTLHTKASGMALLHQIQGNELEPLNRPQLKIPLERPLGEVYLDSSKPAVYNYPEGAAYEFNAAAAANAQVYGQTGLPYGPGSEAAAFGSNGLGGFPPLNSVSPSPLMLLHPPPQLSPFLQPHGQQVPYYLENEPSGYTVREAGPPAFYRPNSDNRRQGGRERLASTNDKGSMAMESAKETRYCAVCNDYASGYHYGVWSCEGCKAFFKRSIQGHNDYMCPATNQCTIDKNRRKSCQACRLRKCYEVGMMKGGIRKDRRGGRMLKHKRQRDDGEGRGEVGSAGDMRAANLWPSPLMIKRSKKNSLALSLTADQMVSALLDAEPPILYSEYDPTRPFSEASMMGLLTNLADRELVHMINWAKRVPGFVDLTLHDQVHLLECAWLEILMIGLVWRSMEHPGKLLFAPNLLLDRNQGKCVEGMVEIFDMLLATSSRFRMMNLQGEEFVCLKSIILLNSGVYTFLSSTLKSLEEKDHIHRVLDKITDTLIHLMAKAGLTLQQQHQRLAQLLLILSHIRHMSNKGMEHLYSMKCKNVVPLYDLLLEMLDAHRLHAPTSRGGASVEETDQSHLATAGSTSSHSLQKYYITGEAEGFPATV

Take `C=CC1(C)OC(=O)N(c2cc(Cl)cc(Cl)c2)C1=O` (configuration not stated): the molecule was classed as inactive in experiment [1], in [9], in experiment [10] and in [14]. In addition, the Potency result in experiment [2], in experiment [3], in experiment [4], in experiment [5], in experiment [6] and in experiment [7] was “inactive” each time. Also, the Potency entry in [8], in [11], in [12], in [13] and in experiment [15] was “inactive” in each case. Further, the Potency in [16] is 54.2 µM (active) and inactive.
Consider `ClCCCCl`, for which the molecule was called inactive in experiment [1], in experiment [17], in experiment [9], in experiment [10] and in [14]. Moreover, the Potency entry in experiment [3], in [4], in [5], in experiment [6], in experiment [7] and in [8] was “inactive” in each case. Moreover, the Potency entry in experiment [18], in experiment [11], in [13], in experiment [15] and in experiment [16] was “inactive” throughout.
For the molecule `N=C(N)[Se]`, the outcome in [1], in experiment [9], in experiment [10] and in [14] was inactive. Besides, the Potency result in [2], in experiment [3], in [4], in experiment [5], in [6] and in experiment [7] was “inactive” each time. Besides, the Potency entry in [8], in experiment [18], in [11], in experiment [12] and in experiment [13] was “inactive” each time.
As for `CC(Cc1ccccc1)NCCn1cnc2c1c(=O)n(C)c(=O)n2C` (configuration not stated), the outcome in [1], in experiment [9], in [10] and in [14] was inactive. For the same molecule, the Potency entry in experiment [2], in experiment [3], in experiment [4], in [5], in experiment [8] and in [18] was “inactive” in each case. Moreover, the Potency entry in experiment [11], in experiment [12], in [19] and in experiment [13] was “inactive” each time. Also, the Potency is 21.6 µM (active) in experiment [6] and 24.2 µM (active) in experiment [7].
In the case of `BrCCc1ccccc1`, the molecule was called inactive in [1], in [9], in experiment [10] and in experiment [14]. Further, the Potency entry in experiment [2], in experiment [3], in experiment [4], in experiment [5], in experiment [6] and in [7] was “inactive” throughout. Also, the Potency result in experiment [8], in experiment [18], in experiment [11], in experiment [13], in experiment [15] and in [16] was “inactive” in each case.
Turning to `Cc1ccc2c(c1)C1CN(C)CCC1N2` (configuration not stated), the activity change, negative = cytotoxicity in experiment [1] is -0.907% [at 15.8 µM] (inactive); in [6], -0.194% [at 15.8 µM] (inactive); in experiment [7], 1.42% [at 15.8 µM] (inactive); in experiment [9], -0.0575% [at 15.8 µM] (inactive); in experiment [10], -3.08% [at 19 µM] (inactive); in [14], 1.1% [at 19 µM] (inactive). The cytotoxicity increase is -4.65% [at 15.8 µM] (inactive) in experiment [2], 14.3% [at 15.8 µM] (inactive) in experiment [3], -1.28% [at 15.8 µM] (inactive) in [4] and 11.9% [at 15.8 µM] (inactive) in [18]. Also, the activity change, negative = cytotoxic in experiment [5] is -6.11% [at 15.8 µM] (inactive). Besides, in experiment [8], the activity change is -0.0479% [at 15.8 µM, stronger effect = higher value] (inactive). The viability change, negative = cytotoxic in [11] is -1.32% [at 19 µM] (inactive); in [15], -5.79% [at 19 µM] (inactive); in experiment [16], 5.33% [at 19 µM] (inactive). Also, the activity change, negative = inhibition in [12] was -0.7% [at 19 µM] (inactive). Further, the Potency result in experiment [19] was “inactive”.
As to `O=C/C=C/c1ccco1`, the call in experiment [1], in experiment [17], in [9], in [10] and in [14] was inactive. In addition, the Potency entry in experiment [3], in experiment [4], in experiment [5], in experiment [6], in [7] and in experiment [8] was “inactive” in each case. For the same molecule, the Potency entry in experiment [18], in experiment [11], in [20], in experiment [12], in experiment [13] and in [15] was “inactive” throughout. The Potency result in experiment [16] was “inactive”.
In the case of `CCOC(=O)NC(C)(C)Cc1ccc(Cl)cc1`, the call in experiment [1], in [17], in [9], in [10] and in [14] was inactive. In addition, the Potency result in experiment [3], in experiment [4], in [5], in experiment [6], in [7] and in [8] was “inactive” in each case. Moreover, the Potency result in experiment [18], in [11], in experiment [12], in experiment [13], in experiment [15] and in experiment [16] was “inactive” each time. Also, the PLD induction in [19] is 18.3% [at 1.53 µM] (inactive).
Take `O=c1[nH]c2ccccc2n1C1CCNCC1`: the outcome in experiment [1], in [9], in experiment [10] and in experiment [14] was inactive. Further, the Potency result in experiment [2], in [3], in experiment [4], in [5], in [6] and in experiment [7] was “inactive” in each case. Moreover, the Potency result in [18], in experiment [11], in experiment [20], in experiment [12] and in experiment [15] was “inactive” each time.
Take `BrCc1ccc(Br)cc1`: the molecule was called inactive in experiment [1], in [9], in experiment [10] and in [14]. The Potency result in experiment [2], in [3], in [4], in experiment [5], in [6] and in experiment [7] was “inactive” each time. The Potency entry in experiment [8], in [18], in [11], in [20], in experiment [12] and in [13] was “inactive” each time. For the same molecule, in experiment [16], the Potency entry was “inactive”.
For the molecule `CN(C)C1CCCCC1`, the molecule was classed as inactive in experiment [1], in experiment [9], in experiment [10] and in [14]. Moreover, the Potency entry in experiment [2], in experiment [3], in [4], in [5], in experiment [7] and in [8] was “inactive” in each case. Besides, the Potency entry in experiment [11], in [12], in experiment [13], in experiment [15] and in experiment [16] was “inactive” throughout.
As for `COc1ccc2c(C(=O)c3ccc(Cl)cc3)c(C)n(CC(=O)O)c2c1`, the molecule was called inactive in [1], in experiment [9], in [10] and in experiment [14]. Moreover, the Potency entry in [2], in [3], in experiment [4], in experiment [5], in experiment [6] and in experiment [7] was “inactive” in each case. Also, the Potency entry in experiment [8], in experiment [11], in [19] and in [16] was “inactive” in each case.
Consider `CN(C)CCN(C)C`, for which the molecule was classed as inactive in [1], in experiment [9], in [10] and in experiment [14]. Also, the Potency entry in experiment [2], in experiment [4], in experiment [5], in [6], in experiment [7] and in [8] was “inactive” each time. Further, the Potency result in experiment [18], in experiment [11], in [12], in experiment [13], in experiment [15] and in [16] was “inactive” throughout.
Turning to `CC[C@H](O)C(C[C@H](C)N(C)C)(c1ccccc1)c1ccccc1`, the call in [1], in experiment [9], in [10] and in experiment [14] was inactive. Besides, the Potency result in [2], in experiment [3], in experiment [4], in experiment [5], in experiment [7] and in [8] was “inactive” each time. In addition, the Potency entry in [18], in [11] and in experiment [12] was “inactive” in each case.

(Values after PubChem BioAssay (Tox21).)
